This is an account of results in PubChem BioAssay AID651821 (The Scripps Research Institute Molecular Screening Center, 2012).

Hit rate of the full screen: of about 370,000 compounds, about 4,700 (1.3%) were called active. The entries come from a sample that favours actives as a whole. A number with no mark means an inactive call.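 Rule for the calls: active = inhibition above the plate cutoff, the mean of all test compounds on that plate plus 3 SD (cut at about 35% in these data); inactive = the rest.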

For orientation: inhibition means the drop in the measured response relative to a control, in per cent.

The assay can be described thus: small molecules binding CAG repeat RNA – biochemical, fluorescence, primary screen (AID 651821).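 Note: 0% = DMSO alone and 100% = 100 µM mitoxantrone as full dye displacement; higher means more dye released from RNA so lower well fluorescence.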 As to conditions: r(CAG) RNA repeat, TO-PRO-1 dye displacement fluorescence; at 3 µM; hits give high values.
As to `O=C(c1ccccc1)c1ccc(-c2ccccc2C(=O)NC2CCCCN(Cc3ccc(Cl)cc3)C2=O)cc1` (stereo not drawn), the inhibition is 12.5%.
As for `CCc1nnc(NS(=O)(=O)c2ccc(NC(=O)c3cccc(OC(F)(F)C(F)F)c3)cc2)s1`, the inhibition is 72.6% (active).
Regarding `CC(C)NC(=O)/C(C#N)=C\c1ccc(N(C)C)c(Br)c1`, the inhibition is -7.35%.
Take `CCOc1ccc(NC(=O)CSc2nc3ccccc3c(=O)n2Cc2cccs2)cc1`: the inhibition was 1.43%.
As to `Cc1[nH]nc2c1C(c1ccc(Br)cc1)NC2=O` (stereo not drawn), the inhibition is 2.38%.
`NC(c1csc(NC(=O)Nc2cccc(C(F)(F)F)c2)n1)C1CCCCC1` (stereo not drawn): the inhibition was 35.2% (active).
Regarding `C=CCn1c(C2CC(=O)N(c3ccc(C)cc3)C2)nc2ccccc21` (stereo not drawn), the inhibition was -6.52%.
Regarding `O=C(CCCCCN1C(=O)C2C3C=CC(C3)C2C1=O)Nc1ccccc1` (stereo not drawn), the inhibition is -0.35%.
With `COC(=O)[C@H](C(C)C)N(CCc1cn(Cc2ccccc2)nn1)S(=O)(=O)c1ccc(F)cc1Br`, the inhibition was 3.36%.
The result for `Cc1ccc(CSc2nc(-c3ccccc3)c(C#N)c(=O)[nH]2)cc1` reads 84.2% (active); that for `C[C@@H]1CN([C@@H](C)CO)S(=O)(=O)c2ccc(-c3ccc(C(=O)N(C)C)cc3)cc2O[C@@H]1CN(C)Cc1ccccc1C(=O)O`, 3.43%; that for `Cc1cc(Br)cn2c(Cc3ccccc3C(F)(F)F)c(-c3ccc(Cl)cc3)nc12`, 11.8%.
The result for `COC(=O)C(C)Oc1ccc2c(-c3cccc([N+](=O)[O-])c3)cc(=O)oc2c1` (stereo not drawn) reads 1.44%; that for `O=C(CSc1nc2ccccc2nc1N1CCCCC1)N1CCN(S(=O)(=O)c2cccc([N+](=O)[O-])c2)CC1`, 12%; that for `CCN=C1SC(CC(=O)Nc2ccc(C)cc2)C(=O)N1CC` (stereo not drawn), -2.97%.
In the case of `C[C@@H]1COc2cccc(N3CCCC3)c2S(=O)(=O)N1C`, the inhibition was 1%.
In the case of `COC(=O)[C@H](CC(C)C)NS(=O)(=O)c1c(F)cccc1F`, the inhibition is 0.25%.
As to `Cc1ccc(NS(=O)(=O)c2ccc(N/N=C/c3ccccc3OCC(=O)O)c([N+](=O)[O-])c2)c(C)c1`, the inhibition is 86.9% (active).
On to `O=C(CCCN1C(=O)c2cccc3cccc(c23)C1=O)N1CCN(Cc2ccc3c(c2)OCO3)CC1`, for which the inhibition is -5.35%.
As for `CC(C)CNc1cccc2c1S(=O)(=O)N(Cc1cn(Cc3ccc(Cl)cc3)nn1)Cc1ccccc1O2`, the inhibition is 5.62%.
`COc1ccc(CCNC(=O)CN2CCC(n3nnc4cc(F)ccc43)CC2)cc1OC`: the inhibition is -9.88%.
For `CCC(=O)Nc1ccc2c(c1)C(=O)N(C)[C@H]1CC[C@H](CC(=O)NCCOC)O[C@@H]1CO2`, the inhibition is -0.44%.
Turning to `Cc1ccc(CSc2nsc(C)c2C#N)cc1`, the inhibition was -2.07%.
With `COc1ccc(NS(=O)(=O)c2cc(NC(=O)CC(=O)c3ccc([N+](=O)[O-])cc3)ccc2C)cc1`, the inhibition was 42.4% (active).
As for `C#Cc1ccc(NC(=O)C2(C)CCN2C(=O)Cc2ccc(-c3ccccc3)cc2)cc1` (stereo not drawn), the inhibition is 9.25%.
With `O=C(NCc1cccs1)C1CCN(S(=O)(=O)c2ccccc2[N+](=O)[O-])CC1`, the inhibition was 7.31%.
Then `CO[C@@H]1[C@@H](OC(N)=O)[C@@H](O)C(Oc2ccc3c(O)c(NC(=O)c4ccc(O)c(CC=C(C)C)c4)c(=O)oc3c2C)OC1(C)C` (stereo partly drawn), with 49.8% (active); and `COc1ccccc1C(=O)Nn1cnnc1`, with -5.43%; and `CCC(NC(=O)C1C2C=CC3(CN(Cc4ccccc4)C(=O)C13)O2)c1ccccc1` (stereo not drawn), with 0.21%.
For `COC(=O)C1=C(C)N(Cc2ccc(C(F)(F)F)cc2)C(=NCc2ccc(C(F)(F)F)cc2)NC1c1cccc(Cl)c1` (stereo not drawn), the inhibition was 2.08%.
As for `CCc1ccc(N2CC(C(=O)Nc3ccc(S(=O)(=O)Nc4nccs4)cc3)CC2=O)cc1` (stereo not drawn), the inhibition was 50.1% (active).
As for `CCOc1ccc(/C=C/C(=O)N(CC)CC(=O)NCc2cccs2)cc1OC`, the inhibition was -8.5%.
As for `O=C(CSCc1ccc([N+](=O)[O-])cc1)NCCSCc1ccccc1`, the inhibition was -2.49%.
Consider `O=C(Nc1ccccc1C(=O)O)c1ccc(N2C(=O)C3CC=CCC3C2=O)cc1` (stereo not drawn), for which the inhibition was 13.8%.
With `CCOC(=O)[C@@]12CN(C(=O)OC(C)(C)C)CC=C1N(Cc1ccc(OC)cc1)C(=O)[C@H]2CC(=O)NCc1ccc(OC)c(OC)c1`, the inhibition was 1.18%.
For `Cc1ccc(Sc2cc(C(=O)c3ccccc3C(=O)O)ccc2[N+](=O)[O-])cc1`, the inhibition was 72.1% (active).
With `Clc1ccc(C(Cn2ccnc2)OCc2ccsc2Cl)c(Cl)c1` (stereo not drawn), the inhibition was 2.12%.
The result for `COC(=O)Cc1nnn2c1[C@H](C)[C@H](c1ccccc1Br)OCC2` reads 2.7%; that for `CC[C@@H](C)[C@H](NC(=O)CCc1c(C)c2cc3c4c(oc3c(C)c2oc1=O)CCCC4)C(=O)O`, 36.8% (active); that for `Cc1ccc(S(=O)(=O)CCC(=O)OCC(=O)N(C)C2CCS(=O)(=O)C2)cc1` (stereo not drawn), 2.79%.
With `CC(=O)Nc1ccc(NC(=O)c2ccc3c(c2)C(=O)N(c2ccccc2C)C3=O)cc1`, the inhibition was -2.08%.
Take `Cc1ccc(S(=O)(=O)NNC(=O)/C=C/c2cccc(F)c2)cc1`: the inhibition was 3.74%.
In the case of `O=C(CCS(=O)(=O)c1ccccc1Cl)Nc1ccc(S(=O)(=O)Nc2ncccn2)cc1`, the inhibition was 2.17%.
On to `Cc1c(C)c2cc3c4c(oc3c(C)c2oc1=O)CCCC4`, for which the inhibition was 5.96%.
`Cc1ccc(-n2c(SCC(=O)Nc3ccc(S(=O)(=O)Nc4nccs4)cc3)nnc2-c2cccnc2)cc1`: the inhibition is 60.1% (active).
The result for `CC(C)CNc1cccc2c1S(=O)(=O)N[C@H](CC(C)C)CO2` reads -1.29%.
On to `COC(=O)c1c(-c2ccc(OC)cc2)c2c(c3c4ccccc4n(S(=O)(=O)c4ccc(C)cc4)c13)C(=O)N(C)C2`, for which the inhibition is 14.9%.
For the compound `C=C(Cl)COC(=O)C1C2C=CC(C2)C1C(=O)O` (stereo not drawn), the inhibition is -2.82%.
On to `COc1ccc(-c2nn(-c3ccccc3)cc2/C=C\C(=O)Nc2ccc(C(=O)O)cc2)cc1`, for which the inhibition was 83.7% (active).
In the case of `COC(=O)C1=C(C)N(Cc2ccccc2C(F)(F)F)C(=NCC2CC2)NC1c1cccc(Cl)c1` (stereo not drawn), the inhibition is 2.17%.
Take `COc1ccc(C(=O)c2c(C)oc3cc([N+](=O)[O-])c(O)c([N+](=O)[O-])c23)cc1`: the inhibition was 24.7%.
Then `Nc1ncnc2c1ncn2C1OC(CO)CC1O` (stereo not drawn), with 0.74%.
The result for `O=C(CCCCCN1C(=O)C2C3C=CC(C3)C2C1=O)Nc1ccccn1` (stereo not drawn) reads 1.49%.
Then `O=C1Oc2ccccc2C(=O)/C1=C/c1ccccc1O`, with 51% (active); and `CCCCCCCCNS(=O)(=O)/C=C/c1cc(C)ccc1CNC(=O)OC(C)(C)C`, with 5.11%.
As for `O=S1(=O)c2ccc(Br)cc2OC[C@H](Cc2ccccc2)N1Cc1cn(Cc2ccccc2)nn1`, the inhibition was 9.1%.
Consider `COc1ccc(CNC(=O)CCC(=O)Nc2nnc(C(C)C)s2)cc1`, for which the inhibition was -3.44%.
For the compound `C=CCn1c(N)cc(=O)nc1SCC(=O)Nc1cccc2ccccc12`, the inhibition is 3.99%.
